Most compounds without a hit are left out; they make up all but 5.4% or so of the library.
ALOX15B inhib: blocks human 15-lipoxygenase 2 activity; purified 15hLO-2, xylenol orange hydroperoxide absorbance; Potency, µM (doses to about 57.1 µM), for inactives: top-dose activity change, negative = inhibition, usual class: inhibitors; AID 881; 0.56% of 110,000 active; also: potency is read from the fitted curve at half-maximal effect; nearly all actives have a fitted effect of over 60% in size
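Enzyme 50 nM, AA 45 uM, 25 mM Hepes pH 7.5 + 0.01% Triton X-100; cpd preinc 15 min RT, rxn 90 min RT; stop/detect with 200 uM XO + 300 uM Fe(II) in 50 mM H2SO4, 30 min; A573/A405.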
PNC inhibitor: inhibitors of perinucleolar compartment assembly | PC3M PTB-GFP, PNC prevalence imaging, 16 h; hits give low values | activity change (PNC), negative = inhibition, % at 10 µM | 3.1% of 140,000 active;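 active = readout at or below -70, meaning at least 70% loss of cells showing the perinucleolar compartment, a nuclear body marking cancer cells; inconclusive = readout between -30 and a set limit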;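 also: plate controls were DMSO wells for no effect and camptothecin positive control wells for full effect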
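Compounds are pinned in duplicate onto adhered PC3M cells stably expressing GFP-tagged PTB and incubated 16 h at 37 C. Cells are then fixed, nuclei stained with Hoechst, and PNC-positive cells counted.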
IMPase inh: membrane-permeable compound that blocks inositol monophosphatase | P97697 | CHO-M1 cells, IP1 accumulation, HTRF TR-FRET ratio | inhibition (IP1 accumulation), % at 46.1 µM | 120,000 tested, under 10 active | AID 901; active = well fitted curve in the direction sought with a large enough effect in the signal ratio, not every such curve was filed as active; inconclusive = small, poorly fitted or top-dose-only effect, or a change in a side signal; inactive = no such curve, though single readings can be large or run the other way; the % refers to the signal ratio;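 also: cells stimulated with carbachol in lithium chloride buffer; plate controls were DMSO basal wells for no effect and reference inhibitor wells for full effect; higher means more IMPase inhibition seen as more IP1 and lower FRET ratio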
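In this qHTS, compounds (final up to 46 uM) act on CHO-M1 cells that are then activated through the M1 receptor with carbachol, in pH 7.4 buffer containing 50 mM LiCl, for 30 min. IP1 accumulation is quantified by the IP-One immunoassay.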
IMPase Li cell: IMPase inhibition in cells with lithium potentiation | AID 1457 | 0.35% of 210,000 active | Potency, µM (highest dose often 59.4 µM), without a hit: top-dose activity, negative = IMPase inhibition, actives largely listed as inhibitors | CHO-M1 cells, IP1 TR-FRET (IP-One), carbachol + lithium;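 also: IP1 builds up when IMPase is blocked and the TR-FRET signal falls; potency is read from the fitted curve at half-maximal effect; plate controls were basal vehicle for no effect and high inhibitor control for full effect; nearly all actives have a fitted effect of over 50% in size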
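Lithium-sensitised IP1 accumulation assay; M1-expressing CHO cells treated 30 min at 37C with compound. Competitive antibody detection by time-resolved FRET followed a 10 min room-temperature lysis step.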
12-hLO inh: blocks human 12-lipoxygenase activity | Potency, µM (doses to about 57.1 µM), for the others: top-dose activity change, negative = inhibition, most hits filed as inhibitors | AID 1452 | purified 12-hLO, xylenol orange hydroperoxide absorbance | 0.12% of 150,000 active; also: potency is read from the fitted curve at half-maximal effect; nearly all actives have a fitted effect of over 55% in size
Target sequence (P18054 whole entry, looked up): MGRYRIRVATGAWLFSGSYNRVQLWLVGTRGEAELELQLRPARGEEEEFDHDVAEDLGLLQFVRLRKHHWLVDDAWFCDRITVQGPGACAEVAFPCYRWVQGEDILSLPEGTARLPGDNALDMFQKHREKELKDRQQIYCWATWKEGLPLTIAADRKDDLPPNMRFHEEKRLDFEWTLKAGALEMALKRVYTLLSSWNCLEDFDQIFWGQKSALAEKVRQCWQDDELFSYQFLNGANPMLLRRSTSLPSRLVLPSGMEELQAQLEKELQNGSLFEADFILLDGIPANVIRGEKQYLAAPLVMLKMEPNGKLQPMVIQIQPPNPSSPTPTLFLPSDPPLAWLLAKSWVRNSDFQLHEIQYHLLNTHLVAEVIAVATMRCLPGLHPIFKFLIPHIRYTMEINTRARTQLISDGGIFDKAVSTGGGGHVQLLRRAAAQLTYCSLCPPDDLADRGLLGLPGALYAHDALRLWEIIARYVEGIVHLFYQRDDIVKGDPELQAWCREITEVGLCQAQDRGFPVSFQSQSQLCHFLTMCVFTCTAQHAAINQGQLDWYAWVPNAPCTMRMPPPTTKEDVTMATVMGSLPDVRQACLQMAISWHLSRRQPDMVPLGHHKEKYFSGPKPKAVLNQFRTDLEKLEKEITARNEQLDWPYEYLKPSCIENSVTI
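Purified human 12hLO (150 nM), preincubated 15 min with compound, then 40 uM arachidonic acid for 30 min, room temperature, Hepes pH 7.0 with 0.01% Triton X-100. Hydroperoxide detected by ferrous iron/xylenol orange; 573/405 nm absorbance ratio gives reaction progress.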
HPGD inh: HPGD (human) dehydrogenase inhibition; P15428; purified HPGD, NADH fluorescence kinetic, PGE2 substrate; Potency, µM, for the others: at the top dose activity change, negative = inhibition, most hits filed as inhibitors; 4.3% of 150,000 active; AID 894; active = well fitted inhibition curve with a large enough effect, not every such curve was filed as active; inconclusive = small, poorly fitted or top-dose-only effect, or another doubt; inactive = no such curve, though single readings can be large or run the other way; also: potency is read from the fitted curve at half-maximal effect
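NADH formation kinetics: reaction with 30 uM PGE2 and 1 mM NAD+ (final), 20 nM enzyme, Tris-HCl pH 8 with Tween 20, after 15 min compound preincubation at room temperature. Fluorescence change, last versus first of five reads.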
An asterisk follows results filed as active; u = inconclusive; x = no result shown; [ ] = dose if it differs, or a comment. Unless noted, calls follow the shape of the dose curve; as a rule, active = well fitted curve in the direction sought with a large enough effect; inconclusive = small, poorly fitted or top-dose-only effect, or another doubt; inactive = no such curve, though single readings can be large; an effect the other way counts as inactive or inconclusive. Unless noted, % is scaled to controls: 0 for no effect and ±100 for the full control effect.

SMILES	ALOX15B inhib	PNC inhibitor	IMPase inh	IMPase Li cell	12-hLO inh	HPGD inh
Cc1cc(C(=O)N/N=C2\CC(=O)CC(C)(C)C2)c(C)n1-c1ccc(F)cc1	x	47	x	-1%	-6%	-10%
N#CCc1ccc(C(=O)c2ccccc2)s1	-18%[11.4 µM]	-82*	-13[1.84 µM]	7%[38.3 µM]	1%	28µM*
COC(=O)C1=C(C(=O)OC)[C@@H]2N(C)c3ccc(OC)cc3[C@@]23C[C@@H](C(=O)OC)N(S(=O)(=O)c2ccc(Br)cc2)C3=N1	x	x	x	-1%	-5%[11.4 µM]	2%
COC(=O)c1c(NC(=O)c2ccc(C)o2)sc2c1CCCCC2	-23%	12	-7	24%[38.3 µM]	-13%	u
O=C(C1CCCCC1)N(CCN1CCN(c2ccccc2CO)CC1)c1ccccn1	x	x	x	-3%	x	x
CCOC(=O)C1CCN(Cc2cc(C(C)C)c(O)c(C(C)C)c2)CC1	x	x	x	10%	x	x
COc1ccc(CCNC(=O)c2cc(=O)[nH]c3ccc(Br)cc23)cc1OC	x	-113*	u	-19%	2%	-8%
CCC(Sc1nnc2c(n1)[nH]c1ccccc12)C(=O)Nc1nnc(C(C)C)s1 (centres undefined)	x	x	-3	x	x	x
Cc1ccc(NC(=O)CN2C(=O)S/C(=C\c3cc(C)n(C)c3C)C2=O)cc1	16µM*	71	7	-14%[38.3 µM]	-11%	-1%
Cc1ccc(CN2C(=O)C(C)(C)Oc3ccc(C(=O)N4CCCCC4)cc32)cc1	-10%	0	2	-1%[38.3 µM]	-8%	32µM*
O=C(CN1C(=O)COc2ccccc21)Nc1ccc2c(c1)OCCO2	-5%	u	-3	-17%[38.3 µM]	-3%	-11%
Cc1nc(NCc2ccccc2)c2nc(-c3ccccc3)n(CCN3CCCCC3)c2n1	36%	x	x	10%	-11%	u
O=C(NCc1ccc(F)cc1)c1cnn2ccccc12	3%	-84*	6	-10%[38.3 µM]	-2%	3%
C[C@@]12CCC(=O)C=C1CC[C@H]1[C@H]3CC[C@](O)(C(=O)CO)[C@]3(C)CC(=O)[C@@H]12	8%[25.6 µM]	x	-5[20.6 µM]	-3%	-1%[25.6 µM]	-3%
Cc1ccc(S(=O)(=O)Nc2ccc3c(c2)c(C(=O)OC(C)C)c(C)n3S(=O)(=O)c2ccc(C)cc2)cc1	x	x	2	x	x	x
S=C1N[C@H](c2ccccc2)N[C@H](c2ccccc2)S1	-29%[11.4 µM]	x	x	0%	-4%[11.4 µM]	u
COC(=O)c1ccc(C(NC(=O)OCc2ccccc2)/C(F)=C/[C@@H](C)C(=O)N(C)Cc2cccnc2)cc1 (some centres undefined)	7%	x	x	6%	-1%	-11%
Cc1nc2c(C(=O)O)cnn2c(C)c1Cc1ccccc1F	6%	-5	-9	11%[38.3 µM]	-9%	u
O=[N+]([O-])c1cc(S(=O)(=O)C(F)(F)F)ccc1Sc1nc2ccccc2s1	-11%	113	18	26%[38.3 µM]	-3%	25µM*
C=CCc1cc(/C=C2/NC(=O)NC2=O)cc(OCC)c1O	x	x	x	-9%	x	x
CCc1nnc(NC(=O)c2ccc(Cl)c(S(=O)(=O)N3CCc4ccccc4C3)c2)s1	x	-1	x	6%	1%	-11%
CCOC(=O)CSc1nc2cc3c(cc2cc1C#N)OCCO3	x	x	x	-29%	x	x
C/C(=N/NC(=O)c1cccc(C)c1)c1c(O)cc(C)oc1=O	x	-100*	-6	11%	-3%	-25%
CCCCC(=O)NC(=S)NNS(=O)(=O)c1ccccc1	x	-27	9	3%	-3%	20µM*
CCOC(=O)/C(=N\Nc1ccccc1)S(=O)(=O)c1ccccc1	-3%	u	7	19%[38.3 µM]	-3%	14µM*
SMILES	ALOX15B inhib	PNC inhibitor	IMPase inh	IMPase Li cell	12-hLO inh	HPGD inh
COc1cccc(/C=C2\C(=O)C(=O)c3ccccc32)c1	-21%	u	-9	-6%[38.3 µM]	-6%	3.5µM*
O=Cc1cccc(OC(=O)c2ccc(Cl)cc2Cl)c1	1%	48	-11	14%[38.3 µM]	-20%	16µM*
CSc1ccccc1C(=O)NCC1CCCO1 (centres undefined)	7%	12	1	8%[38.3 µM]	-2%	16µM*
CCc1ccc(C2CC(=O)c3c([nH]c(C(=O)OCCOc4ccccc4)c3C)C2)cc1 (centres undefined)	x	x	-4	x	x	x
CCc1ccc(S(=O)(=O)c2nnn3c2nc(NCCNC(C)=O)c2ccccc23)cc1	x	x	x	-10%	x	x
c1cnc(N2CCSCC2)nc1	2%	-91*	-1	-10%[38.3 µM]	-5%	-3%
Nc1ccc(C(=O)c2ccccc2C(=O)O)cc1Cl	4%	-107*	-5	0%[38.3 µM]	-3%	-3%
N#Cc1c(N)nc(SCC(=O)NC2CCCCC2)c(C#N)c1-c1ccc(Cl)cc1	-18%	u	-5	16µM*	0%	-13%
Cc1noc(C)c1-c1nc(N2CCN(C)CC2)c2ccccc2n1	27%	x	x	1%	x	x
BrC(Br)C(Br)Br	-10%	x	x	9%	2%	-2%
Cc1noc(C)c1-c1nccc(NCc2cccnc2)n1	15%	x	x	-2%	-2%	-9%
C/C=C/Cn1c(SCc2ccc(C)cc2)nc2c1c(=O)[nH]c(=O)n2C	-13%	u	-7	18%[38.3 µM]	0%	14µM*
O=C(O)CCC(=O)NCc1ccc(F)cc1	3%	17	6	14%[38.3 µM]	2%	-1%
O=C(OCn1nnc2ccccc2c1=O)C1CCN(S(=O)(=O)c2cccs2)CC1	x	-100*	0	0%	0%	-8%
O=C(OCC(=O)N1CCc2ccccc21)c1c2c(nc3ccccc13)CCCC2	x	-110*	7	x	-5%	x
CCn1nc(C)c(NS(=O)(=O)c2ccccc2)c1C	-5%	-105*	0	23%[38.3 µM]	4%	-8%
CCN(CC)S(=O)(=O)c1cccc(-c2n[nH]c(=S)n2/N=C/c2ccc(Br)cc2)c1	x	-20	x	-3%	-1%	14µM*
S=c1nc(-c2cc(Cl)ccc2Cl)[nH][nH]1	x	x	x	-17%	x	x
C=CCn1c(O)c(N=NC(=O)OC(C)(C)C)c2ccccc21	x	-100*	0	-1%	-1%	u
COc1ccc(CCCC(=O)NCc2ccccc2)cc1C	x	-22	x	-3%	-4%	16µM*
COc1ccc2c(c1)OC(=O)CC2c1ccccc1C (centres undefined)	-20%[0.0915 µM]	x	x	0%	-3%[0.00818 µM]	-7%
O=C(Nc1nccs1)c1ccc(COc2ccc(Cl)cc2)o1	24%	-2	0	3%[38.3 µM]	-12%	-29%

Screens as filed in PubChem.
